From the supplement of paper PMC6555819

Tests used:
Test in all cases: PBM binding z-score (relative to random genomic background probes); higher = stronger binding; sequences stand for … in GC…GCGATTGACAGCGTAGAATGAAGG
[1] = tested on: RARb homodimer (NR concentration 270 nM)
Summary of the method: (§1)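 For binding z-scores, the reference was random background probes on custom Agilent 4×180K protein-binding microarrays. These arrays were incubated 1 h with ligand-free nuclear receptor dimers in PBS pH 7.4, 2% milk, 0.02% Triton X-100, 1 mM DTT, 0.2 mg/mL BSA and 0.4 mg/ml salmon testes DNA. Fluorescence was scanned after antibody detection of each partner (one per run) and regression-normalized.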

[2] = tested on: RARg:RXRa (NR concentration 270 nM, RXRa partner concentration 90 nM)
Summary of the method: as §1

[3] = tested on: RARg homodimer (NR concentration 270 nM)
Summary of the method: as §1

[4] = tested on: RXRa DBDmut IVT, anti-RXR (DBD mutation: RXRa K156A/R161A, NR concentration 90 nM)
Summary of the method: as §1

[5] = tested on: RXRa homodimer (NR concentration 180 nM)
Summary of the method: as §1

[6] = tested on: THRa:RXRa (NR concentration 90 nM, RXRa partner concentration 90 nM)
Summary of the method: as §1

[7] = tested on: THRa homodimer (NR concentration 90 nM)
Summary of the method: as §1

[8] = tested on: VDR homodimer (NR concentration 270 nM)
Summary of the method: as §1

Sequence | PBM binding z-score [1] | PBM binding z-score [2] | PBM binding z-score [3] | PBM binding z-score [4] | PBM binding z-score [5] | PBM binding z-score [6] | PBM binding z-score [7] | PBM binding z-score [8]
CCTACTGGGCCACGAAAGGTCACTGATTCAGTGA | 4.67 | 4.7 | 4.98 | -0.0819 | 4.93 | 3.84 | 1.03 | 0.962
CCTATTAGTTGAACATAAGGGCAACCGAAGCTCG | 1.97 | 1.48 | 1.14 | 0.521 | 0.64 | 2.06 | 1.04 | 0.571
ATCTCTATGTAAAAGTTCAGTGAATCCCGAGGAT | 2.26 | 1.61 | 1.8 | 1.05 | 1.11 | 0.505 | 0.00559 | 1.6
ACAGACCGGTGATGAAGGTAACTCAGGCTATCAT | -0.0627 | -0.0765 | 0.11 | -0.318 | -0.04 | 0.648 | -0.0295 | -0.605
CCTACTGGGCCGAAGGTCATTGATTCCAATGCTC | 3.08 | 2.93 | 2.53 | 0.398 | 3.01 | 1.99 | 0.19 | 1.46
CTCGAAACGTCGTGCTCAGGTGAGTATACCAAAC | -0.132 | -0.476 | -0.311 | -0.187 | -0.479 | 0.94 | 0.555 | -0.446
CGTGCAAGGTCAAGGTCAGTGAAAGAGACTCGAA | 5 | 6.85 | 7.64 | 3.8 | 6.7 | 4.26 | 3.18 | 3.35
ATACCAAGGTGATCGTGAGGGCGTTGATACTAAC | 1.07 | 0.664 | 0.461 | 0.501 | 0.36 | 2.16 | 1.23 | 1.36
CATCCAAGGTCATAGGAGGTCAGTGAAGACAGAT | 5.07 | 7.02 | 7.22 | 3.91 | 7.03 | 5.14 | 3.35 | 5.28
GCTAGTAGATCAAGGTTAAGAAAGACTAAGCTAA | 0.204 | 0.392 | 0.168 | -0.105 | 0.832 | 1.01 | -0.473 | -0.442
ACTATTAGTTTACTTAGGGCAACCGATACGACGC | 0.74 | 0.56 | 1.01 | 1.17 | 0.51 | 1.66 | 0.312 | 0.435
ACTATTAGTTCACTTAGGGCAACCGATACGACGC | 1.93 | 2.02 | 2.25 | 2.72 | 1.04 | 3.1 | 0.596 | 2.32
CCGCCTGGGGCAAAGGTTACCATACTCAGTACGA | 2.28 | 3.48 | 1.78 | -0.0654 | 3.55 | 2.05 | 0.443 | 0.257
ATCGAAAGGTCGAGAGGTGAGTATACAGAAAGGC | 3 | 4.69 | 4.09 | 0.518 | 4.53 | 2.37 | -0.0205 | 0.542
ATCTCTAGGTAAAGATAGTTTAGTGAATGCAAAT | 0.204 | 0.354 | 0.533 | -0.0109 | 0.0812 | 0.487 | 0.117 | 0.358
CGAACTAGGTCATTGACAGGACAGTAAATAGTAA | 2.73 | 4.76 | 4.54 | 2.6 | 2.84 | 2.74 | 0.723 | 1.03
CCGACAGGGGCAAGGTTACCATAACGCACAGCCA | 1.43 | 1.58 | 1.94 | 0.0606 | 1.58 | 1.37 | 0.432 | 0.707
CCGAGTAGGTTATGGGGTATTCAGGCAACGGTGA | 0.841 | 0.46 | 0.562 | 0.0146 | 0.873 | 0.963 | 1.05 | 0.274
CGTCCAAGGTCAATGCTAGGTCAGTGATAGCATT | 5.15 | 7.48 | 6.91 | 3.87 | 5.32 | 4.38 | 3.02 | 3.54
TCTAGCAGGCCAGAGGGTGACTCAAGAGGTACGG | 0.225 | 0.176 | -0.109 | -0.237 | 0.486 | -0.0515 | -0.795 | -0.534
CGAACTAGGACAGAACAGGACAGTGAAGGATGAT | 0.214 | 0.299 | 0.538 | -0.164 | 0.23 | 0.492 | -0.221 | -0.157
TGAATGAGGTTATAAGATCCGGGAACGTTGCAAA | 0.199 | 1.19 | 0.881 | 0.792 | 1.78 | 1.7 | 0.151 | 0.411
ATCGAAAGGTCGACGTGGTGAGTATACACCGTTT | 2.74 | 4.04 | 4.24 | 1.23 | 4.03 | 1.89 | -0.255 | 0.481
GGACCGAGGGCATTCGAGTTGATAGCATGGCGAT | 0.78 | 1.2 | 1.14 | 2.61 | 0.753 | 3.46 | -0.46 | 3.18
TCTCGGAGGACTCGAAAGGTCAGAGCTCGACATC | 4.25 | 3.85 | 3.31 | 0.558 | 3.57 | 2.68 | 0.256 | 0.189
GCTGGTAGATCAAGGTTAAGAAAGACTAAGCTAA | 0.171 | 0.216 | 0.368 | -0.116 | 0.692 | 1.36 | -0.209 | -0.133
TCATCTAGGTAAATGCTAGGTGAAAGTCCGATCT | 0.149 | 0.279 | 0.0447 | 1.17 | 0.38 | 1.28 | 0.631 | -0.208
ACTATTAGTTGAGACGAGGGCAACCAATAGGTTG | 1.29 | 0.956 | 0.987 | 0.665 | 0.753 | 2.89 | 0.217 | 0.676
AATACAGGGCCATCGTAGGCCAGAGTACGCACAG | 0.468 | 0.421 | 0.993 | -0.218 | 0.0629 | 1.44 | -0.588 | 0.487
